# The supplement of paper PMC11417369
# ± gives the standard deviation of the averaged measurements. The full ranking holds about 25,000 sequences; the median of “ln(normalized median fluorescence intensity)” is about 8.9, and the highest 2% start at about 10. The sample as a whole holds a higher share of the highest values than the screen did.
# Tested on: PfAP2-LT AP2 domain (GST-tagged)
# Test: gcPBM binding intensity (ln(normalized median fluorescence intensity)); higher = stronger DNA binding
# In short: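 Plasmodium falciparum DNA-binding domains carrying a GST tag were expressed in E. coli and applied for 1 h, at about 25 μg on average, to an Agilent 4 × 180k array. The array held primer-extended double-stranded 36-bp intergenic genomic probes together with negative controls, and binding took place in 1× PBS with 1% milk, 0.2 mg/ml BSA, 0.5% salmon testes DNA and 0.03% Triton X-100. An Alexa488 anti-GST antibody detected bound protein, and the array was scanned at 488 nm. Binding intensity is taken as the highest Masliner-normalised natural-log median intensity across replicate spots of either probe orientation.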
row,Sequence,gcPBM binding intensity (ln)
1,GGTATACACAAGTATACACACATATATATATATATA [CACACA_site9063],10.16 ± 0.099
2,CAACAAAATAAACACACACACACAAACACAAAAAAA [CACACA_site5806],10.2 ± 0.27
3,GTATTATAGTATAATACACACCCAAATATTAAAAAG [CACACA_site7404],9.02 ± 0.41
4,CTGAAGGAAAAAGAAAGTACTTTTTTTTTTTTGAAG [XGTACX_site5973],8.22 ± 0.68
5,ATACCTTCTTTTATGTTTAATTAATATACTTTTTAT [CACACA_negctrl_site1557],8.96 ± 0.55
6,ATATACATATTCTTGTGTACATAAAAATTTATATAT [XGTACX_site8726],8.74 ± 0.35
7,TTCTTTTTTCAACACACACACACAAGAAAATATATA [CACACA_site9019],9.51 ± 0.16
8,GTGTAAATATAATTAGTTTCACAAAACAAATATTTA [CACACA_negctrl_site717],8.61 ± 0.42
9,GTTACACCAACAAACACACACACACCCACCCACAAA [CACACA_site2427],10.3 ± 0.16
10,TGATAATAAGCATACACACACACACTAGAAAAAAAA [CACACA_site4558],10.1 ± 0.38
11,TAAAAAAAAACATATACACACAAAAACGTACACATA [CACACA_site1354],9.31 ± 0.3
12,AAAATACAGAAACACACACACACACCCATATATATA [CACACA_site3559],10.31 ± 0.014
13,TCATAGTCTTAATGACTACACACCTAACTATGCATG [CACACA_site1839],9 ± 0.47
14,AAAAAAGCAATATGATGTACATTTACTTTGTGAAAG [XGTACX_site4450],8.73 ± 0.46
15,AAAAAAAAAAAACACACACACAAATACAAATACATA [CACACA_site415],9.99 ± 0.38
16,ATTATAGACACGCGCACACACAACAAAAAAAAAAAA [CACACA_site9180],9.73 ± 0.61
17,CACATATATACACATACACACACACCCATACACCCA [CACACA_site8505],10.1 ± 0.25
18,GGTGATAATAAGCATACACACACACCCAAAAAAAAA [CACACA_site8137],9.59 ± 0.35
19,ATAAATACTAGGCACACACACATATATATATATATA [CACACA_site2080],10.4 ± 0.014
20,TTTTTTTTGGAATTCACACAAATATAACATGGGTAT [CACACA_site5185],8.7 ± 0.38
21,GAGAAATGGAGACACACACACATATTATATATATAT [CACACA_site1532],9.85 ± 0.15
22,TATAAATATACACCCACACACATATATATATATATA [CACACA_site3745],9.94 ± 0.16
23,CACAGACACGGACACACACACACACCCATATATATA [CACACA_site4354],10.1 ± 0.32

row,Sequence,gcPBM binding intensity (ln)
1,TTTGTTTTTAATTTCGCACACACCTTGTGGAAAAAA [CACACA_site577],8.98 ± 0.3
2,AAAAAAAAAAAAAACACACATACATACATACATATA [CACACA_site4121],9.13 ± 0.38
3,AGAAAAAAACAACATGCACACGCACCCACAAAAAAA [CACACA_site7908],9.51 ± 0.28
4,AAGAAAATAAAATAAAAAAAAAAATAAAAAAAATAA [TGCATGCA_negctrl_site516],8.37 ± 0.74
5,TATATATATAAACACACACACACATATATATATATT [CACACA_site8814],9.84 ± 0.014
6,ATTTGGCATGGACACACACACACACCGACAGACATA [CACACA_site4491],10 ± 0.27
7,TAATAAATAAATGACACACACACACGCAAAAAAAAA [CACACA_site7275],9.94 ± 0.19
8,AAAAAAAAAAGACACACACACACAAATACATACACA [CACACA_site6472],10.2 ± 0.042
9,TTTTTTTTTTTTTGTGCATGTAGATTTATTGTTATA [TGCATGCA_site582],8.79 ± 0.39
10,AAAAAAAACGGACACACACACATACAAAATATATAT [CACACA_site4910],9.99 ± 0.28
11,ATTCATACATGCACACGTACATATTTAAATATAAAA [XGTACX_site8388],9.04 ± 0.36
12,AAAATAATAATAGGCACACATATATATATATATATA [CACACA_site2058],9.99 ± 0.21
13,AGGAGGAACAAACAAAACAATAAAAATTATAATAAA [GTGCAC_negctrl_site206],8.78 ± 0.64
14,AAAAAAAAAAAAAACACACACATACAGACAAAAATG [CACACA_site83],9.7 ± 0.45
15,ATTTCTCTATCGTAATGTACATAAAAAATGAAAAAA [XGTACX_site1201],8.51 ± 0.51
16,ATATTTTGTATAATCACACACACTATTCTTAAATAG [CACACA_site7270],9.23 ± 0.37
17,CACATACACATACACATACACACGCATAGAAACATA [CACACA_site2136],9.71 ± 0.28
18,TATAAAAGTAGACACACACACATATAAATATAAATA [CACACA_site6567],9.66 ± 0.27
19,GGTAATTATTTTGGTTGTACTCAAATATATAATATT [XGTACX_site291],8.89 ± 0.23
20,GTTTGAATGGCGCACTGTACACATATATACATATAG [XGTACX_site8619],9.13 ± 0.26
21,TGTACAAATATGTACACACACACATATATATATATA [CACACA_site584],9.88 ± 0.085
22,ATAAATATTGGGTGCACACACATAATATATATATAT [CACACA_site2272],9.59 ± 0.35
23,TGAAGCAAAAACAAAACACACATATAAATAAATAAA [CACACA_site3925],9.15 ± 0.52

row,Sequence,gcPBM binding intensity (ln)
1,CAAAAAAAATAAAACACACACACAAAAAAATAAAAA [CACACA_site466],9.84 ± 0.31
2,ATTCTATTATAATACACACCCAAATATTAAAAAGAT [CACACA_site2960],8.99 ± 0.4
3,ATAAGTGTATAAAAATGTACGTGTATAAAAATATGT [XGTACX_site8235],9.06 ± 0.43
4,AAAAGTTATAGACACACACACATATAAATATAGATT [CACACA_site6617],9.57 ± 0.3
5,GCATAAATCAAACACACACACATATATATATATATA [CACACA_site2422],10.3 ± 0.15
6,CATACACCCGGACACACACACACACCCATATATAAT [CACACA_site4494],10 ± 0.35
7,TGGGAAAAAATATATGCACACCCCCCAAAAAAAAAA [CACACA_site8696],10.48 ± 0.071
8,TATACATATATATATATATATAGATATATTCACGTG [XGTACX_negctrl_site265],9.31 ± 0.21
9,ATTTTTTCTTATAAAAAAGAAAAAGAAAAAGAAAAA [CACACA_negctrl_site1216],8.02 ± 0.42
10,ACATATAAATATATTACACACACACTAAAAAAATAA [CACACA_site6209],9.69 ± 0.27
11,TTTTGGTGGGTTACAAGTACTCAAAATGGATTGTTA [XGTACX_site1951],8.56 ± 0.38
12,TAAATAAATACATACACACACATACAGATATATATA [CACACA_site5690],9.62 ± 0.26
13,TTTATTTCCTTTTTGTGTACATATATATGTAATTCA [XGTACX_site1718],8.78 ± 0.53
14,AATAAATATAAATAAATAAATATATATATATATTTG [CACACA_negctrl_site1486],8.56 ± 0.4
15,TATGAACACAGACACACACACAAAAAAAAAAAAAAA [CACACA_site7037],9.18 ± 0.56
16,GATACCTATAGACACACACACATACCTATATACATA [CACACA_site7586],9.66 ± 0.47
17,ATAAAGCACACCGACACACACATATTTATATTTATA [CACACA_site6620],9.68 ± 0.43
18,AAAAAAAAAAAAAAAACACACATATATATATAATAT [CACACA_site1159],8.96 ± 0.42
19,ACCATATAAATAAACACACACACACCGATATATATA [CACACA_site5310],10.09 ± 0.085
20,AATGAACTCACGAGCACACACACACCGATATATATA [CACACA_site4710],10.1 ± 0.35
21,TGTACCTACAAAATATGATATATTTTTATAAATTGT [XGTACX_negctrl_site498],8.51 ± 0.47
22,GTATATTGTACCATCACACATGTAAAACATAGATGT [CACACA_site5359],8.94 ± 0.43
23,ATAAGAAGAAGAAAAACACACATATGTAGATATATA [CACACA_site7469],9.01 ± 0.42

row,Sequence,gcPBM binding intensity (ln)
1,ATTCTACACCCACATACACACATATATATATATATA [CACACA_site3426],10 ± 0.085
2,TATTGCCCTTGACACACACACATATAAATAAATATA [CACACA_site7220],9.34 ± 0.44
3,ACTATTAAAATGAATACACACAAATATAAAAATATA [CACACA_site4145],8.96 ± 0.5
4,GTACATATATACATTACACACGGTTTGATTTAAAAA [CACACA_site3379],8.98 ± 0.41
5,CAATCAAATGGACACACACACACCTAAACATAAAAG [CACACA_site5524],10 ± 0.3
6,TACAGACATACATACACACATACATACAGACATACA [CACACA_site1941],9.43 ± 0.38
7,AGTGAATATTACGAAACACACAAAAAAATACATTTC [CACACA_site511],9.09 ± 0.38
8,CGCGCACCCAGACACACACACACACCGATATATATA [CACACA_site8687],10.1 ± 0.48
9,AACAAAAAAACAAACACACACACACGCATATTTATA [CACACA_site7680],10.2 ± 0.29
10,AAAATTCATATATACACACACGCACATATATATATA [CACACA_site90],9.71 ± 0.21
11,AAAAAAAAAAAAAAAACACACACATATATATATATA [CACACA_site8571],9.72 ± 0.29
12,AGGATACACGGACACACACACATATAGATTTATATA [CACACA_site6552],9.78 ± 0.51
13,ACATATATTATTATATGTACATATATTAATTATATA [XGTACX_site3400],8.66 ± 0.28
14,TATTTTTCCATATGCACACACACCGTATCTAGAATA [CACACA_site6654],9.47 ± 0.37
15,AAAAAAAAAAAACACACACACATATATATATATATA [CACACA_site732],10.4 ± 0.19
16,AAAAATTAAAAGAAAATACACACCTGTGGGTGCTTA [CACACA_site1988],8.54 ± 0.47
17,GTTTTTTTTTTTTTGGTGCGTCATTTTCAAAAGAAG [GTGCAC_site9745],8.57 ± 0.41
18,ACAATAAACATATATACACACACAAAAAAAAAAACA [CACACA_site8033],9.64 ± 0.33
19,ACTAAAAGGCTTAAATGTACATATTATATATATATA [XGTACX_site5897],8.89 ± 0.42
20,CAAAAGCGATACGGCACACATTTCCTGTTTAAATGA [CACACA_site5519],8.99 ± 0.58
